# Results as given in PubChem BioAssay (NCI).
# The panel holds about 83,000 compounds, 20% with a hit somewhere; the sample as a whole holds those more often.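 Activity criterion: percent growth below 10, measured after cells in 96-well plates were exposed to a single compound concentration for 48 hours.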 Activity calls are given as the source filed them.
# System: U251 CNS
# Experiment: NCI-60 one-dose screen, 48 h (100 = growth as untreated, 0 = no growth, -100 = all killed)
# Details: 10 µM
row,Compound,growth
1,NC1=NC(c2ccccc2Cl)N=C(Nc2nn[nH]n2)N1 (centres undefined),97.5% (inactive)
2,CC(=O)Nc1ccc(-c2cn(-c3cccc(C(=O)Nc4ccc(Cl)c(C(F)(F)F)c4)c3)nn2)cn1,-59.5% (active)
3,CC(C)Sc1nc(NC2CC2)c(C#N)c(-c2ccccc2)n1,50.6% (inactive)
4,O=C1CCC(N2Cc3cc(CC(=O)Nc4ccc(N5CCCCC5)cc4)ccc3C2=O)C(=O)N1 (centres undefined),88.6% (inactive)
5,N#Cc1c(Cl)nc(SCc2ccc(F)cc2)nc1-c1ccc(F)cc1,92.8% (inactive)
6,Cc1ccc(C(=O)N/C(=C2/OCCN2C)[P+](c2ccccc2)(c2ccccc2)c2ccccc2)cc1,75.5% (inactive)
7,Cc1ccc(C(=O)NNC(=O)CSc2nc3ccccc3c(=O)[nH]2)cc1,104% (inactive)
8,Cc1ccc2nc(-c3ccc(-c4nnc(SCC(=O)Nc5ccc(Br)cc5)o4)cc3)[nH]c2c1,11.5% (inactive)
9,CN1C/C(=C\c2ccc(O)cc2O)c2[o+]c3cc(O)ccc3cc2C1,14% (inactive)
10,COc1ccc2[nH]cc(/C=N/Nc3ccc(Br)cn3)c2c1,20.1% (inactive)
11,CCCS(=O)(=O)c1oc(-c2ccc(F)cc2)nc1S(=O)(=O)c1ccc(F)cc1,31.7% (inactive)
12,COC[C@@H](CC(C)C)N=C1NC(=O)/C(=C/c2ccc3ncoc3c2)N1,16.4% (inactive)
13,CC(C)C(=O)Nc1ccc(C(=O)NC(=S)Nc2ccc(C(=O)O)cc2)cc1,104% (inactive)
14,Cc1ccc(C(=O)NCCCNc2nc(Nc3ccc(N4CCN(C)CC4)cc3)nc3ccsc23)cc1,18.5% (inactive)
15,CC(=O)Nc1nc(-c2ccc(N3CCN(C)CC3)c(NS(=O)(=O)c3cccc4c(N(C)C)cccc34)c2)cs1,28.1% (inactive)
16,S=c1nc(-c2ccccc2)cc(-c2cc3ccccc3nc2Cl)[nH]1,83.2% (inactive)
17,O=C(/C=C/Nc1ccc(F)cc1F)c1ccc2c(c1)Nc1ccccc1S2,73% (inactive)
18,Cc1ccc(-c2nc(Nc3ccccc3C(=O)O)c3ccccc3n2)cc1,18.4% (inactive)
19,COc1ccc(C(=O)/C=C/c2cc(C(F)(F)F)cc(C(F)(F)F)c2)cc1S(N)(=O)=O,-68.1% (active)

row,Compound,growth
1,COc1ccc(-c2cc(C(=O)N=Nc3c(O)[nH]c4ccccc34)c3ccccc3n2)cc1,-67.6% (active)
2,CS(=O)(=O)Nc1ccc(-c2ccc3c(c2)ncn3-c2ccc(NC(=O)Nc3ccc(Cl)c(C(F)(F)F)c3)cc2)cc1,-87.4% (active)
3,O=C(Nc1nc2ccc([N+](=O)[O-])cc2s1)Nc1ccccc1I,2.73% (active)
4,Clc1ccc2c(N/N=C/c3c[nH]c4ccc(Br)cc34)ccnc2c1,-25.6% (active)
5,N#Cc1ccc(-c2nn(-c3ccc(C(=O)O)cc3)cc2CNc2cc(Cl)cc(Cl)c2)cc1,32.8% (inactive)
6,COc1ccc2[nH]c(=O)c(CSc3ccc(Nc4nccc(-c5ccc(Cl)cc5)n4)cc3)cc2c1,94.2% (inactive)
7,O=C1c2ccccc2C(=O)c2c1c(C(=O)c1ccc(Cl)cc1)n1c2ccc2c3ccccc3ccc21,110% (inactive)
8,Cc1ccc(CSc2nc(-c3ccc(F)cc3)c(C#N)c(=O)[nH]2)cc1,96.6% (inactive)
9,CCCCCc1ccc(S(=O)(=O)N(C(C)=O)c2cc(-c3csc(N(C)C(C)=O)n3)ccc2N2CCN(C)CC2)cc1,-36.2% (active)
10,O=C(c1ccc([N+](=O)[O-])c([N+](=O)[O-])c1O)n1[nH]c(=O)c2ccccc2c1=O,61.1% (inactive)
11,COC[C@@H](CC(C)C)N=C1NC(=O)/C(=C/c2ccc3ncsc3c2)N1,15.8% (inactive)
12,O=C1Nc2cc(Cl)ccc2/C1=C/c1cccc(OCc2ccccc2)c1,-64.6% (active)
13,CN1CCN(c2ccc(C(=O)/C=C/c3cc(C(F)(F)F)ccc3Cl)cc2)CC1,-74.5% (active)
14,O=C(Cn1nc(-c2ccccc2)ccc1=O)NN1C(=O)c2ccccc2C1=O,102% (inactive)
15,O=C(Nc1ccncc1)c1ccc(-n2c(=O)[nH]c3ccccc3c2=O)cc1,99.7% (inactive)
16,O=C1N/C(=N\c2nccs2)S/C1=C\c1cccs1,29.5% (inactive)
17,COc1cc2c3c(n(CCCn4ccnc4)c(=O)c2cc1OC)-c1nc2c(cc1C3=O)OCO2,20.9% (inactive)
18,CN(C)c1cccc2c(S(=O)(=O)Nc3cccc(-c4csc(NC(=O)CCCCCN5CCN(c6cc7c(cc6F)C(=O)N(C6CCC(=O)NC6=O)C7=O)CC5)n4)c3)cccc12 (centres undefined),94.4% (inactive)

# System: PC-3 prostate
# Experiment: as above
# Details: 10 µM
row,Compound,growth
1,NC1=NC(c2ccccc2Cl)N=C(Nc2nn[nH]n2)N1 (centres undefined),103% (inactive)
2,CC(=O)Nc1ccc(-c2cn(-c3cccc(C(=O)Nc4ccc(Cl)c(C(F)(F)F)c4)c3)nn2)cn1,1.58% (active)
3,CC(C)Sc1nc(NC2CC2)c(C#N)c(-c2ccccc2)n1,83% (inactive)
4,O=C1CCC(N2Cc3cc(CC(=O)Nc4ccc(N5CCCCC5)cc4)ccc3C2=O)C(=O)N1 (centres undefined),26.7% (inactive)
5,N#Cc1c(Cl)nc(SCc2ccc(F)cc2)nc1-c1ccc(F)cc1,91.1% (inactive)
6,Cc1ccc(C(=O)N/C(=C2/OCCN2C)[P+](c2ccccc2)(c2ccccc2)c2ccccc2)cc1,62.5% (inactive)
7,Cc1ccc(C(=O)NNC(=O)CSc2nc3ccccc3c(=O)[nH]2)cc1,90.4% (inactive)
8,Cc1ccc2nc(-c3ccc(-c4nnc(SCC(=O)Nc5ccc(Br)cc5)o4)cc3)[nH]c2c1,56.8% (inactive)
9,CN1C/C(=C\c2ccc(O)cc2O)c2[o+]c3cc(O)ccc3cc2C1,65.8% (inactive)
10,COc1ccc2[nH]cc(/C=N/Nc3ccc(Br)cn3)c2c1,23% (inactive)
11,CCCS(=O)(=O)c1oc(-c2ccc(F)cc2)nc1S(=O)(=O)c1ccc(F)cc1,80.7% (inactive)
12,COC[C@@H](CC(C)C)N=C1NC(=O)/C(=C/c2ccc3ncoc3c2)N1,42.4% (inactive)
13,CC(C)C(=O)Nc1ccc(C(=O)NC(=S)Nc2ccc(C(=O)O)cc2)cc1,101% (inactive)
14,Cc1ccc(C(=O)NCCCNc2nc(Nc3ccc(N4CCN(C)CC4)cc3)nc3ccsc23)cc1,37.9% (inactive)
15,CC(=O)Nc1nc(-c2ccc(N3CCN(C)CC3)c(NS(=O)(=O)c3cccc4c(N(C)C)cccc34)c2)cs1,48.7% (inactive)
16,S=c1nc(-c2ccccc2)cc(-c2cc3ccccc3nc2Cl)[nH]1,60.1% (inactive)
17,O=C(/C=C/Nc1ccc(F)cc1F)c1ccc2c(c1)Nc1ccccc1S2,74.8% (inactive)
18,Cc1ccc(-c2nc(Nc3ccccc3C(=O)O)c3ccccc3n2)cc1,15.7% (inactive)
19,COc1ccc(C(=O)/C=C/c2cc(C(F)(F)F)cc(C(F)(F)F)c2)cc1S(N)(=O)=O,-14.4% (active)

row,Compound,growth
1,COc1ccc(-c2cc(C(=O)N=Nc3c(O)[nH]c4ccccc34)c3ccccc3n2)cc1,2.92% (active)
2,CS(=O)(=O)Nc1ccc(-c2ccc3c(c2)ncn3-c2ccc(NC(=O)Nc3ccc(Cl)c(C(F)(F)F)c3)cc2)cc1,-57.5% (active)
3,O=C(Nc1nc2ccc([N+](=O)[O-])cc2s1)Nc1ccccc1I,9.44% (active)
4,Clc1ccc2c(N/N=C/c3c[nH]c4ccc(Br)cc34)ccnc2c1,-52.9% (active)
5,N#Cc1ccc(-c2nn(-c3ccc(C(=O)O)cc3)cc2CNc2cc(Cl)cc(Cl)c2)cc1,33.6% (inactive)
6,COc1ccc2[nH]c(=O)c(CSc3ccc(Nc4nccc(-c5ccc(Cl)cc5)n4)cc3)cc2c1,83.2% (inactive)
7,O=C1c2ccccc2C(=O)c2c1c(C(=O)c1ccc(Cl)cc1)n1c2ccc2c3ccccc3ccc21,94.8% (inactive)
8,Cc1ccc(CSc2nc(-c3ccc(F)cc3)c(C#N)c(=O)[nH]2)cc1,95.5% (inactive)
9,CCCCCc1ccc(S(=O)(=O)N(C(C)=O)c2cc(-c3csc(N(C)C(C)=O)n3)ccc2N2CCN(C)CC2)cc1,26.5% (inactive)
10,O=C(c1ccc([N+](=O)[O-])c([N+](=O)[O-])c1O)n1[nH]c(=O)c2ccccc2c1=O,74.1% (inactive)
11,COC[C@@H](CC(C)C)N=C1NC(=O)/C(=C/c2ccc3ncsc3c2)N1,30.9% (inactive)
12,O=C1Nc2cc(Cl)ccc2/C1=C/c1cccc(OCc2ccccc2)c1,6.84% (active)
13,CN1CCN(c2ccc(C(=O)/C=C/c3cc(C(F)(F)F)ccc3Cl)cc2)CC1,-40.3% (active)
14,O=C(Cn1nc(-c2ccccc2)ccc1=O)NN1C(=O)c2ccccc2C1=O,97.8% (inactive)
15,O=C(Nc1ccncc1)c1ccc(-n2c(=O)[nH]c3ccccc3c2=O)cc1,92.4% (inactive)
16,O=C1N/C(=N\c2nccs2)S/C1=C\c1cccs1,41.3% (inactive)
17,COc1cc2c3c(n(CCCn4ccnc4)c(=O)c2cc1OC)-c1nc2c(cc1C3=O)OCO2,60.4% (inactive)
18,CN(C)c1cccc2c(S(=O)(=O)Nc3cccc(-c4csc(NC(=O)CCCCCN5CCN(c6cc7c(cc6F)C(=O)N(C6CCC(=O)NC6=O)C7=O)CC5)n4)c3)cccc12 (centres undefined),78.5% (inactive)
